# Bioassay records: PubChem BioAssay, National Center for Advancing Translational Sciences (NCATS)
# An excerpt weighted towards active compounds, which were near 5.2% of everything screened.
# Tau fibril ThT: tau fibrillization inhibition (ThT binding); 270,000 compounds, 2.1% hits; Potency, µM (top dose mostly 57.4 µM), for inactives: at the top dose activity, negative = inhibition, usual class: inhibitors; P10636; recombinant tau K18 P301L, heparin-induced fibrillization, ThT fluorescence; also: potency is read from the fitted curve at half-maximal effect; nearly all actives have a fitted effect of over 55% in size
# Target sequence (P10636 561-689 P618L limits assumed): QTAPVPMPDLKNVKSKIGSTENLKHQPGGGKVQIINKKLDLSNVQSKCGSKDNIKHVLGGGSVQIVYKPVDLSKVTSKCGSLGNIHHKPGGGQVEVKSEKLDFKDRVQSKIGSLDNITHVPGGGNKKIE
#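 In this qHTS, human K18 P301L tau is incubated with compound and heparin for 6 hr at 37 C, and Thioflavin T fluorescence then reports fibril load.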
# Sfp inh: blocks B. subtilis Sfp PPTase activity. Q9F4F7. Biochemical Sfp PPTase activity, qHTS. Potency, µM, for inactives: largest response in the series, negative = inhibition, most hits filed as inhibitors. 310,000 compounds, 3.5% hits. AID 1490;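 also: the enzyme is Sfp with the accession as filed and its product quenches rhodamine fluorescence; potency is read from the fitted curve at half-maximal effect; 0% = enzyme reaction without inhibitor and -100% = no enzyme wells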
#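 With Hepes-Na pH 7.6 buffer containing 10 mM MgCl2, Sfp (15 nM) modified BHQ-2-YbbR (12.5 uM) using rhodamine-CoA (5 uM). Two reads 30 minutes apart at 525/598 nm yielded each well's rate.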
# Tau fluor counter: counter-screen for tau fibril formation inhibitors; Potency, µM (titrated, usually from 57.7 µM), without a hit: top-dose activity change, negative = decrease; 280,000 compounds, 0.93% hits; tau K18 P301L (four-repeat tau fragment) Alexa594 fluorescence, heparin fibrillization; also: potency is read from the fitted curve at half-maximal effect; nearly all actives have a fitted effect of over 55% in size
#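 Human K18 P301L tau (15 uM unlabeled plus 0.24 uM Alexa 594-labeled, final) in 100 mM sodium acetate pH 7 was mixed with compound and 20 uM heparin and incubated 6 hr at 37 C.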
# FBPA coupling cs: coupling enzyme interference in Giardia aldolase counter-screen. coupling enzyme system counterscreen, AmpLite Red fluorescence. activity change, negative = inhibition, % at 58.2 µM, hits read low. 290,000 compounds, 0.67% hits; in the data active = activity change below about -30%
#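 Final compound at 57.5 uM, incubated 10 min at RT with coupling enzyme reagent (glyceraldehyde-3-phosphate), then 20 min with substrate and AmpLite Red detection. Fluorescence read at 525/598 nm; tests interference with the coupling assay, not aldolase inhibition.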
# Tau fibril FP: tau fibrillization inhibition (FP). K18 P301L tau heparin fibrillization, Alexa594 FP, 6 h. Potency, µM (series often up to 57.7 µM), for inactives: at the highest dose activity, negative = inhibition, actives largely listed as inhibitors. P10636. 280,000 compounds, 0.39% hits; also: potency is read from the fitted curve at half-maximal effect; nearly all actives have a fitted effect of over 55% in size
#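 Recombinant K18 P301L […], labeled with Alexa 594 at 0.24 uM over 15 uM unlabeled; heparin inducer 20 uM final; 37 C, 6 hr; FP endpoint.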
# The depositor's hits bear a star; ? = inconclusive; . = no result given; [ ] = another dose, or the depositor's remark. Unless noted, calls follow the shape of the dose curve; as a rule, active = well fitted curve in the direction sought with a large enough effect; inconclusive = small, poorly fitted or top-dose-only effect, or another doubt; inactive = no such curve, though single readings can be large; an effect the other way counts as inactive or inconclusive. Unless noted, % is scaled to controls: 0 for no effect and ±100 for the full control effect.
SMILES,Tau fibril ThT,Sfp inh,Tau fluor counter,FBPA coupling cs,Tau fibril FP
CCC(=O)N1CCc2cc(S(=O)(=O)NC(CC(C)C)C(=O)Nc3cc(C)ccc3OC)ccc21 (stereo not drawn),-10.3%,.,-19.2%,.,-3.9%
Cc1ccc(N2C(S)=C(C#N)C(=O)NC2c2cccs2)cc1 (stereo not drawn),16.2%,35.5µM*,9.7%,2.7,2.5%
COc1cccc(CN2CCN(C3CSCCSC3)CC2CCO)c1 (stereo not drawn),8.2%,-10.9%,4.3%,-32.3*,5.4%
COc1ccc(NC(=O)Nc2nc3c(s2)CCCC3)cc1,?,-6.3%,17.8µM*[quencher],-0.8,5.4%
COc1ccc(CNC(=O)Cn2ccc3cc(S(=O)(=O)N4CCCCCC4)ccc32)cc1OC,5.8%,.,-23.2%,.,6.5%
Cc1ccc2nc(Nc3ccc4[nH]c(=O)[nH]c4c3)c(-n3nc(C)cc3C)nc2c1,?,-6.4%,11.2µM*[quencher],1.8,15.0%
COc1ccc(N2CCC(CNC(=S)Nc3cccc(C)c3)C2)cc1 (stereo not drawn),?,-11.0%,14.1µM*[quencher],-4.2,9.8%
S=C1SCN(CC2CC2)CN1CC1CC1,.,35.5µM*,3.3%,-0.2,-17.7%
Cc1ccc(NC(=O)c2ccc(F)c(S(=O)(=O)N3CCc4ccccc4C3)c2)cc1F,3.4%,.,?,.,?
Cc1cccc(NC(=O)c2sc3nc4c(cc3c2N)CN(C(C)C)CC4)c1,12.6µM*,.,17.8µM*[quencher],.,-13.2%
Clc1ccccc1-c1nnc2sc(-c3ccncc3)nn12,-13.8%,-5.2%,-10.9%,4.6,-4.0%
CCc1ccc(-n2nc3cc(C)c(NC(=O)c4cc(Cl)ccc4OC)cc3n2)cc1,1.7%,.,-1.0%,.,-1.7%
O=C(C[n+]1ccc(C(=O)N/N=C/c2ccc(O)cc2)cc1)c1ccccc1,8.91µM*,?,?,-10.7,-15.9%
CCN(CC)S(=O)(=O)c1ccc2c(c1)c(=O)c(C(=O)N1CCN(c3cccc(C)c3)C(C)C1)cn2C (stereo not drawn),-13.2%,.,-17.5%,.,-1.4%
CNC(=S)NNc1nncc2ccccc12,-5.7%,22.4µM*,-0.7%,1.5,1.7%
COc1cc2nc(-c3ccc(Br)o3)oc(=O)c2cc1OC,?,?,-16.8%,-39.8*,-5.7%
CCN(CC)S(=O)(=O)c1ccc(O)c(NC(=O)c2cc(-c3cc(OC)c(OC)c(OC)c3)nc3ccccc23)c1,.,44.7µM*,.,1.1,.
Cc1nn(-c2ccccc2)c(N)c1N=Nc1cccnc1,?,10.9%,-11.2%,2.1,-2.1%
CCc1ccc(S(=O)(=O)c2cn(C)c3ccc(C)cc3c2=O)cc1,-4.8%,.,-15.4%,.,-0.5%
Oc1ccc(N2CCN(c3ncnc4sc5c(c34)CCC5)CC2)cc1,?,56.2µM*,?,-0.4,-3.0%
O=C(NN1C(=O)/C(=C/C=C/c2ccco2)SC1=S)c1ccccc1O,7.08µM*,56.2µM*,?,3.8,?
COc1ccc(NCC(=O)Nc2ccc(Cl)cc2C)c(OC)c1,31.6µM*,-4.4%,?,-10.9,-13.8%
O=C(CSc1nnc(-c2ccncc2)n1Cc1ccco1)c1ccc(Cl)cc1,?,22.4µM*,-22.6%,2.0,?
c1ccc2c(c1)Nc1cc3ccccc3cc1S2,2.24µM*,5.8%,?,-13.2,?
CC(=O)N1CCN(c2cc(N3CCCC3)c(F)cc2[N+](=O)[O-])CC1,?,-12.3%,-13.0%,1.1,-18.5%
SMILES,Tau fibril ThT,Sfp inh,Tau fluor counter,FBPA coupling cs,Tau fibril FP
O=C(COc1ccc(C(=S)N2CCOCC2)cc1Cl)Nc1ccccc1Cl,-11.6%,20µM*,-15.3%,0.8,-16.6%
COc1ccc(/C=C/C(=O)Nc2ccc3nc(N4CCCCC4)cc(C)c3c2)cc1OC,2.82µM*,.,7.94µM*[quencher],.,?
Cc1ccc(-c2cn3c(n2)sc2cc(C(=O)N4CCCCC4)ccc23)cc1,-8.5%,.,3.2%,.,4.9%
Cc1cnc2c(c1SCC(=O)Nc1ccc(F)cc1F)c(=O)n(C)c(=O)n2C,-1.9%,.,-5.5%,.,-0.7%
Cn1cccc1C(=O)N1CCC2(CCN(C(=O)Nc3cccc(F)c3)CC2)CC1,.,26.4%,.,1.3,.
CCOc1ccc(CC(=O)Nc2sc(Cc3ccccc3)c(C)c2C(N)=O)cc1OCC,?,20µM*,-21.0%,-4.3,-4.8%
